We go through four compounds from PubChem BioAssay (EPA / NIEHS).

Details in all cases: mRNA level, 48 h; actives raise or lower the signal
Read-out in experiment [1]: matrix metalloproteinase-3 (MMP3), MMP3 (gene 4314)
Briefly: LTEA_HepaRG_MMP3: Life Technologies and Expression Analysis (LTEA) Assay for matrix metalloproteinase-3 (MMP3) using HepaRG (AID 2283519). The method, boiled down: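 Fluidigm-based TaqMan qRT-PCR, normalized to ACTB, GAPDH and POLR2A and fitted bidirectionally versus 0.5% DMSO, measured transcript levels. Treatment: duplicate 48 h exposures of HepaRG cells, ~100,000/well, to eight half-log concentrations topping at 100 uM.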

Read-out in experiment [2]: Paternally Expressed 10 (PEG10), PEG10 (gene 23089)
Briefly: LTEA_HepaRG_PEG10: Life Technologies and Expression Analysis (LTEA) Assay for Paternally Expressed 10 (PEG10) using HepaRG (AID 2283520).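 On AC50: PEG10 transcript by qRT-PCR normalised to ACTB GAPDH and POLR2A.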 The method, boiled down: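 PEG10 transcript measured by Fluidigm qRT-PCR, normalized to three housekeeping genes, in HepaRG cells treated 48 h (highest 100 uM, half-log steps, 0.5% DMSO vehicle). Cells plated 48 h before switching to serum-free induction medium.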

Read-out in experiment [3]: Nuclear factor NF-kappa-B p105 subunit (Homo sapiens) (UniProt P19838)
The experiment can be described thus: LTEA_HepaRG_NFKB1: Life Technologies and Expression Analysis (LTEA) Assay for Nuclear Factor Kappa B Subunit 1 (NFKB1) using HepaRG (AID 2283521). The method, boiled down: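 Differentiated human HepaRG cells were exposed for 48 h in serum-free induction medium to eight concentrations (top 100 uM, half-log steps, 0.5% DMSO), in duplicate. NFKB1 mRNA was measured by TaqMan qRT-PCR, normalized to ACTB/GAPDH/POLR2A, and fitted bidirectionally against DMSO.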

Read-out in experiment [4]: Protein phosphatase 2A (PPP2R4), PTPA (gene 5524)
Briefly: LTEA_HepaRG_PPP2R4: Life Technologies and Expression Analysis (LTEA) Assay for Protein phosphatase 2A (PPP2R4) using HepaRG (AID 2283522). The gist of the method:
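Expression was quantified by Fluidigm qRT-PCR normalised to three housekeeping genes after 48 h treatment. Human HepaRG cells received an 8-point series from 100 µM downward by half-logs, in duplicate with 0.5% DMSO vehicle and 1 mM phenobarbital as induction control.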

Read-out in experiment [5]: Phosphatase and tensin (PTEN), PTEN (gene 5728)
The experiment can be described thus: LTEA_HepaRG_PTEN: Life Technologies and Expression Analysis (LTEA) Assay for Phosphatase and tensin (PTEN) using HepaRG (AID 2283523). The method, boiled down: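 Read-out: TaqMan qRT-PCR of PTEN transcript, normalized to three housekeeping genes, fitted in both directions against 0.5% DMSO. Differentiated human HepaRG cultures received chemicals for 48 h, eight-point half-log series topping at 100 uM.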

Read-out in experiment [6]: solute carrier (SLC22A1), SLC22A1 (gene 6580)
The experiment can be described thus: LTEA_HepaRG_SLC22A1: Life Technologies and Expression Analysis (LTEA) Assay for solute carrier (SLC22A1) using HepaRG (AID 2283524). The method, boiled down: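 Transcript level of SLC22A1 quantified by qRT-PCR (normalized to three housekeeping genes) after 48 h chemical exposure of HepaRG cells, eight concentrations up to 100 µM, half-log steps, 0.5% DMSO vehicle. Gain or loss relative to DMSO fitted bidirectionally.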

Read-out in experiment [7]: Pyruvate Dehydrogenase Kinase 4 (PDK4), PDK4 (gene 5166)
The experiment can be described thus: LTEA_HepaRG_PDK4: Life Technologies and Expression Analysis (LTEA) Assay for Pyruvate Dehydrogenase Kinase 4 (PDK4) using HepaRG (AID 2283525). The method, boiled down: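 Readout is qRT-PCR of PDK4 transcript, normalized to three housekeeping genes, with bidirectional fitting against 0.5% DMSO vehicle. Differentiated HepaRG cells were treated 48 h in serum-free induction medium, duplicate wells, eight-point half-log series topping at 100 uM.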

Read-out in experiment [8]: NAD(P)H dehydrogenase [quinone] 1 (NQO1), NQO1 (gene 1728)
Briefly: LTEA_HepaRG_NQO1: Life Technologies and Expression Analysis (LTEA) Assay for NAD(P)H dehydrogenase [quinone] 1 (NQO1) using HepaRG (AID 2283526). The method, boiled down:
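NQO1 transcript induction or loss measured by TaqMan qRT-PCR, referenced to three housekeeping genes and fitted bidirectionally against 0.5% DMSO. HepaRG cultures exposed 48 h, duplicate, eight-point half-log series, top 100 uM.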

Read-out in experiment [9]: Nuclear factor erythroid 2-related factor 2 (Homo sapiens) (UniProt Q16236)
Briefly: LTEA_HepaRG_NFE2L2: Life Technologies and Expression Analysis (LTEA) Assay for Nuclear factor erythroid 2-related factor 2 (NFE2L2) Transcription Factor using HepaRG (AID 2283527).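 Further: TaqMan qRT-PCR transcript level normalised to ACTB GAPDH and POLR2A housekeeping genes.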 The method, boiled down:
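NFE2L2 transcript level was read by qRT-PCR (housekeeping ACTB/GAPDH/POLR2A normalisation) after 48 h chemical treatment of HepaRG in serum-free induction medium. Duplicate 8-point half-log curves, top 100 uM, 0.5% DMSO vehicle; up- or down-regulation fitted against vehicle.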

Read-out in experiment [10]: Signal transducer and activator of transcription 3 (Homo sapiens) (UniProt P40763)
Briefly: LTEA_HepaRG_STAT3: Life Technologies and Expression Analysis (LTEA) Assay for Signal transducer and activator of transcription (STAT3) using HepaRG (AID 2283529). The gist of the method:
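STAT3 transcript quantified by qRT-PCR against three housekeeping genes (ACTB, GAPDH, POLR2A), fitted both directions relative to DMSO. HepaRG cultures exposed 48 h to eight half-log concentrations, top 100 uM, 0.5% DMSO, serum-free induction medium.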

Read-out in experiment [11]: solute carrier (SLCO1B1), SLCO1B1 (gene 10599)
The experiment can be described thus: LTEA_HepaRG_SLCO1B1: Life Technologies and Expression Analysis (LTEA) Assay for solute carrier (SLCO1B1) using HepaRG (AID 2283530). The method, boiled down:
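Human HepaRG cultures treated for 48 h with an eight-concentration half-log series topping at 100 uM; SLCO1B1 measured by qRT-PCR and fitted bidirectionally relative to DMSO.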

Read-out in experiment [12]: sulfotransferase 2A1 (SULT2A1), SULT2A1 (gene 6822)
The experiment can be described thus: LTEA_HepaRG_SULT2A1: Life Technologies and Expression Analysis (LTEA) Assay for sulfotransferase 2A1 (SULT2A1) using HepaRG (AID 2283531). The gist of the method: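 Gene-expression endpoint in a human liver cell line: SULT2A1 mRNA change after 48 h chemical treatment, curves fitted in both directions relative to 0.5% DMSO vehicle. Concentrations spanned eight half-log steps from 100 uM.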

Read-out in experiment [13]: Transforming Growth Factor (TGFA), TGFA (gene 7039)
Briefly: LTEA_HepaRG_TGFA: Life Technologies and Expression Analysis (LTEA) Assay for Transforming Growth Factor (TGFA) using HepaRG (AID 2283532). The gist of the method:
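TGFA transcript quantified by qRT-PCR (Fluidigm arrays) against three housekeeping genes, after 48 hours chemical treatment of HepaRG cells. Top concentration 100 uM with half-log dilutions, 8 points, duplicates, 0.5% DMSO.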

Read-out in experiment [14]: Transforming Growth Factor (TGFB1), TGFB1 (gene 7040)
The experiment can be described thus: LTEA_HepaRG_TGFB1: Life Technologies and Expression Analysis (LTEA) Assay for Transforming Growth Factor (TGFB1) Transporter using HepaRG (AID 2283533). The method, boiled down: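 Eight-point concentration-response (max 100 uM, half-log) in HepaRG under serum-free induction conditions, 48 h. TGFB1 mRNA by qRT-PCR, housekeeping-normalized.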

Read-out in experiment [15]: TIMP1, TIMP1 (gene 7076)
The experiment can be described thus: LTEA_HepaRG_TIMP1: Life Technologies and Expression Analysis (LTEA) Assay for TIMP1 using HepaRG (AID 2283534).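 On outcome: TaqMan qRT-PCR signal normalized to ACTB GAPDH and POLR2A housekeeping genes.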 The method, boiled down:
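TIMP1 induction or repression in HepaRG cells after 48 h chemical exposure (eight concentrations, highest 100 uM), assessed by normalized qRT-PCR with bidirectional fitting to DMSO controls.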

Read-out in experiment [16]: Tumor necrosis factor receptor 1 (TNFRSF1A), TNFRSF1A (gene 7132)
The experiment can be described thus: LTEA_HepaRG_TNFRSF1A: Life Technologies and Expression Analysis (LTEA) Assay for Tumor necrosis factor receptor 1 (TNFRSF1A) using HepaRG (AID 2283535). The gist of the method: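 Assay uses 48 h chemical treatment of differentiated HepaRG monolayers, tested in duplicate at eight concentrations from 100 uM downward in 0.5% DMSO. mRNA is normalized to ACTB, GAPDH and POLR2A, with induction or suppression fitted relative to vehicle.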

Read-out in experiment [17]: Thyroid Hormone Responsive (THRSP), THRSP (gene 7069)
Briefly: LTEA_HepaRG_THRSP: Life Technologies and Expression Analysis (LTEA) Assay for Thyroid Hormone Responsive (THRSP) using HepaRG (AID 2283536). The gist of the method:
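THRSP transcript quantified by Fluidigm qRT-PCR against three housekeeping genes after 48 h chemical exposure of HepaRG cells in serum-free induction medium; eight-point half-log series, top 100 uM, 0.5% DMSO vehicle, duplicate wells.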

Read-out in experiment [18]: Cellular tumor antigen p53 (Homo sapiens) (UniProt P04637)
The experiment can be described thus: LTEA_HepaRG_TP53: Life Technologies and Expression Analysis (LTEA) Assay for Tumor Protein P53 (TP53) using HepaRG (AID 2283537). The gist of the method: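 HepaRG, 48 h exposure, top 100 uM, half-log 8-point, 0.5% DMSO vehicle, duplicates. Read: TP53 mRNA by TaqMan qRT-PCR, normalised to ACTB/GAPDH/POLR2A; bidirectional fit vs DMSO.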

Read-out in experiment [19]: succinate dehydrogenase complex iron sulfur subunit B (SDHB), SDHB (gene 6390)
The experiment can be described thus: LTEA_HepaRG_SDHB: Life Technologies and Expression Analysis (LTEA) Assay for succinate dehydrogenase complex iron sulfur subunit B (SDHB) using HepaRG (AID 2283528). The gist of the method: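 HepaRG, 48 h exposure, 8-pt half-log series from 100 uM in 0.5% DMSO, duplicates. Readout: SDHB mRNA by Fluidigm qRT-PCR vs housekeeping genes; bidirectional fit relative to DMSO.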

Read-out in experiment [20]: UDP glucuronosyltransferase (UGT1A1), UGT1A1 (gene 54658)
The experiment can be described thus: LTEA_HepaRG_UGT1A1: Life Technologies and Expression Analysis (LTEA) Assay for UDP glucuronosyltransferase (UGT1A1) using HepaRG (AID 2283538). The method, boiled down: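 UGT1A1 transcript level, measured by qRT-PCR with three housekeeping genes for normalization, after 48 h treatment of human HepaRG cells (0.5% DMSO, duplicates, up to 100 uM, half-log steps, 8 points). Curves fit both directions against DMSO baseline.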

Calls of active or inactive are those of the source. How the source made its calls: active means hit-call score of the fitted dose curve at least 0.9, where 1 is the maximum; inactive means score below 0.9.

Nuclear factor NF-kappa-B p105 subunit (Homo sapiens), sequence (P19838 whole entry, looked up): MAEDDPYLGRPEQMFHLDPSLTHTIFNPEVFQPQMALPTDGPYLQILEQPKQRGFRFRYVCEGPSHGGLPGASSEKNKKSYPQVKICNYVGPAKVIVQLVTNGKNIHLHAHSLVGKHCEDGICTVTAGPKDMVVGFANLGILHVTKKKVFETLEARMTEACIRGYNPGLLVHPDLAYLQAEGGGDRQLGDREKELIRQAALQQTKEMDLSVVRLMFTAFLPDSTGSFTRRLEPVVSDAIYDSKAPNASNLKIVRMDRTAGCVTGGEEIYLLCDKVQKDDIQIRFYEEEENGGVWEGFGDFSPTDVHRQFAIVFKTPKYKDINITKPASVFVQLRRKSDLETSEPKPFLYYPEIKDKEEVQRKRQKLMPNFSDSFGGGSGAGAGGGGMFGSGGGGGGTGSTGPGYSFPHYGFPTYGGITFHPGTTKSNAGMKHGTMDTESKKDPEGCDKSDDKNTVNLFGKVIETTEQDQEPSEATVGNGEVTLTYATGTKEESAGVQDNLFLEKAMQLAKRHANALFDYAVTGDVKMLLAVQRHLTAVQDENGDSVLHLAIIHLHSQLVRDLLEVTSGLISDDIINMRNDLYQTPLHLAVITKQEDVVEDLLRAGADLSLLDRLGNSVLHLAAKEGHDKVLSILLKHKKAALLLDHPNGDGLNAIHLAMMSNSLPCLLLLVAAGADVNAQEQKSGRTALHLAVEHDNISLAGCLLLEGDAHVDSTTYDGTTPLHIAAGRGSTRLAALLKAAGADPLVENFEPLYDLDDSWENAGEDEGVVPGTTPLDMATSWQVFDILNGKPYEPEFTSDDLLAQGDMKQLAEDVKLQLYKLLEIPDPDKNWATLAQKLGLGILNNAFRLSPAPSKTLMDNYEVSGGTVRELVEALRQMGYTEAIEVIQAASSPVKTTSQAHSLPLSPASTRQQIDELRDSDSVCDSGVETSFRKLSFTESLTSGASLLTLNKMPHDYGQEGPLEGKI
Cellular tumor antigen p53 (Homo sapiens), sequence (P04637 whole entry, looked up): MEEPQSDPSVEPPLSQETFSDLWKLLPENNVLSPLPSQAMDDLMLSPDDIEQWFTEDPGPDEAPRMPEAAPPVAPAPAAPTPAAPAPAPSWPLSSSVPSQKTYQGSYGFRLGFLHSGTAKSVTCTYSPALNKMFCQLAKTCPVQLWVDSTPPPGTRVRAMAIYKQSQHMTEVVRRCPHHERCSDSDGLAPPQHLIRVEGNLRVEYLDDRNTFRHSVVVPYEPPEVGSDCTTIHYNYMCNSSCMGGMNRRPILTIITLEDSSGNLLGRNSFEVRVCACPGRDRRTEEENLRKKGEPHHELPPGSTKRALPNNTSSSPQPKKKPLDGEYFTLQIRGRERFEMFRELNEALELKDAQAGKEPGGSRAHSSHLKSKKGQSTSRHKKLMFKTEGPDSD
Nuclear factor erythroid 2-related factor 2 (Homo sapiens), sequence (Q16236 whole entry, looked up): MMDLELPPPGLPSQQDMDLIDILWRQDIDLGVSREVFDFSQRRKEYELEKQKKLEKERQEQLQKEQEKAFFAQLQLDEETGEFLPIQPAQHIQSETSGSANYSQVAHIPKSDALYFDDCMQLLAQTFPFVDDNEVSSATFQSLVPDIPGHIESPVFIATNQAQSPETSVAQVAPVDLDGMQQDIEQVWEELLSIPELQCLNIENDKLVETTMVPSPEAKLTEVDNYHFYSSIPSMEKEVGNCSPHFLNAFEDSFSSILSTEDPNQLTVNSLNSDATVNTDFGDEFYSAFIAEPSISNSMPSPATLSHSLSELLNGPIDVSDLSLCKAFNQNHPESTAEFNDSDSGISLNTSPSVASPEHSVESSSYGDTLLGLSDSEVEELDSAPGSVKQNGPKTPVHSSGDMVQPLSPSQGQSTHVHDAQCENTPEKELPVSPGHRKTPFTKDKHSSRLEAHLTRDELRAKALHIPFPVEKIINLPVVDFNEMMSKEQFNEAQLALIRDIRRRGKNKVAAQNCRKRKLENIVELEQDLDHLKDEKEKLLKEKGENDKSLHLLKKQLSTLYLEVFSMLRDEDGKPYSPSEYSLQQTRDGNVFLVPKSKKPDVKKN
Signal transducer and activator of transcription 3 (Homo sapiens), sequence (P40763 whole entry, looked up): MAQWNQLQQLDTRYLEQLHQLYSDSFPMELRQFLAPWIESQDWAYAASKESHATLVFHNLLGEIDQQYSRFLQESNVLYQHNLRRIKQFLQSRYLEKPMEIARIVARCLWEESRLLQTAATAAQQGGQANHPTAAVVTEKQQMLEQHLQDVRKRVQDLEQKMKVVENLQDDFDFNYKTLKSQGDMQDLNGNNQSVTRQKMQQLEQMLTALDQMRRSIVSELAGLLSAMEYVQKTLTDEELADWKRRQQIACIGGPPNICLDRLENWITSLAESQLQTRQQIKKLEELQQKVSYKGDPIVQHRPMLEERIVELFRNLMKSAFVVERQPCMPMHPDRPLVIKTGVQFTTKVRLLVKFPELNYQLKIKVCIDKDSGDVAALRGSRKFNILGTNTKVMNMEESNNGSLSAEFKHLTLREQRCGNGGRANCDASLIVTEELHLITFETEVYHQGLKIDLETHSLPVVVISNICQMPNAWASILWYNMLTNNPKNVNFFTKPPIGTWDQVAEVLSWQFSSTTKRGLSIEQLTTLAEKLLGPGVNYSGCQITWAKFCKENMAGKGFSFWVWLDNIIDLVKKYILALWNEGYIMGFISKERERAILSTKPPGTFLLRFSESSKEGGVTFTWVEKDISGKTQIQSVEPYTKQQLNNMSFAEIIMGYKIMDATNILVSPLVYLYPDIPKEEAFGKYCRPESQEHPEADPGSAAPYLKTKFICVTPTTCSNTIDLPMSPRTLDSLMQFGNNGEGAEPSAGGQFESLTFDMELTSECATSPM

Regarding `CCCCCCCC=O`, the call in [1], in [2], in experiment [3], in [4], in [5] and in [6] was inactive. Besides, the compound was called inactive in [7], in [8], in experiment [9], in experiment [10], in experiment [11] and in experiment [12]. Also, the result in experiment [13], in experiment [14], in experiment [15], in [16], in [17] and in experiment [18] was inactive.
In the case of `Cc1ccc2ncccc2c1`, the compound was classed as inactive in [1], in [2], in [3], in experiment [5], in experiment [6] and in experiment [8]. Also, the compound was classed as inactive in experiment [9], in [19], in experiment [10], in experiment [11], in [12] and in experiment [13]. Further, the compound was called inactive in experiment [14], in experiment [15], in [16], in experiment [17] and in experiment [18].
`CCCCCCOCCO`: the outcome in [1], in experiment [2], in experiment [3], in experiment [4], in experiment [5] and in experiment [6] was inactive. In addition, the outcome in experiment [7], in [8], in experiment [9], in experiment [19], in experiment [11] and in [12] was inactive. Also, the compound was called inactive in experiment [13], in experiment [14], in experiment [15], in experiment [16], in [18] and in [20].
`COc1cc(-c2nc(NC(=O)c3cc4cc(C)cc(C)c4n3CC(=O)O)sc2CCC2CCCCC2)c(OC)cc1Cl`: the result in [1] and in experiment [9] was inactive. The AC50 is 11.9 µM (active) in experiment [2]; 19.4 µM (active) in experiment [3]; 8.71 µM (active) in [4]; 16.8 µM (active) in experiment [5]; 7.07 µM (active) in [6]; 3.35 µM (active) in experiment [8]. Also, the AC50 was 13.4 µM (active) in [19]; 6.78 µM (active) in [11]; 6.35 µM (active) in experiment [12]; 60.3 µM (active) in experiment [13]; 12.1 µM (active) in experiment [14]; 4.26 µM (active) in [15]. Moreover, the AC50 in experiment [16] was 6.91 µM (active); in experiment [17], 6.89 µM (active); in experiment [18] it was 24.6 µM (active).
